From PubChem
G9a inh – inhibitors of human histone lysine methyltransferase G9a; AID 504332; Q96KQ7; G9a H3K9 monomethylation, AlphaScreen, 2 h; 350,000 compounds, 8.8% hits; Potency, µM (highest dose often 102 µM), actives largely listed as inhibitors; also: nearly all actives have a fitted effect of over 75% in size
Target sequence (Q96KQ7 913-1193 limits assumed): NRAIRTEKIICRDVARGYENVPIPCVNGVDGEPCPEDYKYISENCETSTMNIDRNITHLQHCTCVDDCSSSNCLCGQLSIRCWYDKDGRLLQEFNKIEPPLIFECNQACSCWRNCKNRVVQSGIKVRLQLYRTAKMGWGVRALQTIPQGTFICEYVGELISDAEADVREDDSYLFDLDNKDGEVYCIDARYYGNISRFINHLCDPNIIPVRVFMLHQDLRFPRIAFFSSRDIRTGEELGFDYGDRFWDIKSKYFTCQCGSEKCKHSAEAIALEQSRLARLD
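Methyltransferase reactions run at room temperature for 2 h (20 nM enzyme, 500 nM biotin-H3K9 peptide, 20 uM SAM) after a 15 min compound preincubation; product detected by AlphaScreen beads and anti-H3K9me1 antibody.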
HP1b chromo inh – inhibitors of HP1-beta chromodomain binding to methylated histone tails | P83916 | AlphaScreen HP1-beta / biotin-H3K9me3 peptide binding | Potency, µM (series often up to 114 µM), usual class: inhibitors | 390,000 compounds, 0.56% hits | AID 540317; also: nearly all actives have a fitted effect of over 70% in size
Target sequence (P83916 whole entry, looked up): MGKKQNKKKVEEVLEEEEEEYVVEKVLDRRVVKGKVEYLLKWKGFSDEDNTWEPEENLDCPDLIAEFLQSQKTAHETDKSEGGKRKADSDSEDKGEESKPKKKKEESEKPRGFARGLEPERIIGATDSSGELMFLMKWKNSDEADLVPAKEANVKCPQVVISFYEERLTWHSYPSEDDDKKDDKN
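HP1-beta protein (50 nM final) preincubated 30 min at room temperature with biotinylated H3(1-18)K9me3 peptide (50 nM) in PBS pH 7.4, 0.01% Tween-20, then compound added for 30 min. AlphaScreen streptavidin donor/nickel chelate acceptor beads (10 ug/mL final), 30 min dark, luminescence read.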
JMJD2A Tudor – blocks the human JMJD2A Tudor domain. O75164. AlphaScreen JMJD2A-Tudor / H3K4me3 peptide binding. Potency, µM (highest dose often 114 µM), hits mostly inhibitors. 390,000 compounds, 4.4% hits. AID 504339; also: nearly all actives have a fitted effect of over 50% in size
Sfp inh – blocks B. subtilis Sfp PPTase activity. Q9F4F7. Biochemical Sfp PPTase activity, qHTS. Potency, µM, actives largely listed as inhibitors. 310,000 compounds, 3.5% hits. AID 1490;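 also: the enzyme is Sfp with the accession as filed and its product quenches rhodamine fluorescence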
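With Hepes-Na pH 7.6 buffer containing 10 mM MgCl2, Sfp (15 nM) modified BHQ-2-YbbR (12.5 uM) using rhodamine-CoA (5 uM). Two reads 30 minutes apart at 525/598 nm yielded each well's rate.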
BAZ2B block – blocks human BAZ2B; Q9UIF8; AlphaScreen BAZ2B-H3K14Ac peptide displacement; Potency, µM (titrated, usually from 114 µM), hits mostly inhibitors; 360,000 compounds, 4.4% hits; also: nearly all actives have a fitted effect of over 60% in size
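Multi-concentration screen (max 110 uM) measuring displacement of acetylated histone H3 peptide from BAZ2B by AlphaScreen, using 50 nM protein, 50 nM peptide and 10 ug/mL streptavidin donor plus Ni-chelate acceptor beads.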
L3MBTL1 block – inhibitors of human L3MBTL1 | Potency, µM (highest dose often 57.1 µM), actives largely listed as inhibitors | AlphaScreen L3MBTL1–H3K9me1 peptide binding | AID 485360 | 230,000 compounds, 0.66% hits | Q9Y468; also: nearly all actives have a fitted effect of over 60% in size
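L3MBTL1 (50 nM) pre-complexed 30 min with biotinylated H3(1-15)K9me1 peptide (75 nM), then compounds added for 30 min at room temperature; AlphaScreen streptavidin donor/nickel chelate acceptor beads (10 ug/mL final) read after 30 min dark incubation.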
Numbers stand for hits; - = inactive; ? = inconclusive; . = not tested or not shown; [ ] = another dose, or the depositor's remark. In the library only some 12% were active in any assay of this set; here they are far more common. Calls follow the shape of the dose curve; as a rule, active = well fitted curve in the direction sought with a large enough effect; inconclusive = small, poorly fitted or top-dose-only effect, or another doubt; inactive = no such curve, though single readings can be large; an effect the other way counts as inactive or inconclusive.

SMILES	G9a inh	HP1b chromo inh	JMJD2A Tudor	Sfp inh	BAZ2B block	L3MBTL1 block
COc1ccc(CCNCC(=O)Nc2ccc(C(=O)N3CCCCC3)cc2)cc1	8.9µM	?	1.4µM	?	40µM	.
COCCn1nnnc1C(c1ccc(C(F)(F)F)cc1)N1CCOCC1 (stereo not given)	.	-	-	-	-	-
C=C(C)C1CC=C(CN2CC(C)OC(C)C2)CC1 (stereo not given)	7.94µM	?	3.98µM	?	?	.
CC1(c2ccc([N+](=O)[O-])cc2)NC(=O)N(CC(=O)Nc2ccc(N3CCCCC3)cc2)C1=O (stereo not given)	11µM	?	?	.	35µM	-
CCc1nnc(NC(=O)CN2CCN(Cc3ccc(C)cc3)CC2)s1	-	-	-	-	-	-
CSc1ccccc1NC(=O)C1=CC(c2cccs2)=NS(=O)(=O)N1C	35µM	-	?	-	-	-
O=C1/C(=C\c2ccc(-c3ccccc3[N+](=O)[O-])o2)C(c2ccccc2)=NN1c1ccccc1	4µM	7.9µM	5.6µM	-	6.3µM	-[11.4 µM]
CC(=O)Nc1cccc(NC(=O)c2cc(-c3cccnc3)nc3ccc(Cl)cc23)c1	?	-	-	-	-	-
Cc1ccnc(NC(=O)c2ccccc2[N+](=O)[O-])c1	10µM	?	-	22µM	-	-
CSc1nc(SCCO)c2sc3nc(-c4ccco4)c4c(c3c2n1)CC(C)(C)OC4	?	-	?	20µM	32µM	-
CCOC(=O)C1CCN(CC(=O)Nc2ccc(OC)c(Cl)c2)CC1	10µM	?	2.8µM	-	50µM	-
Cc1cccc(OCCC(=O)Nc2ccc(C)c(S(=O)(=O)N3CCCCC3)c2)c1	-	-	-	-	-	-
N#Cc1ccccc1Sc1ccccc1C(=O)Nc1ccc2ccccc2c1	-	-	-	-	-	-
O=C(COc1ccccc1F)OCc1cc(=O)n2nc(C3CC3)sc2n1	-	-	-	.	-	.
CSc1cccc(NC(=O)CNS(=O)(=O)c2ccccc2)c1	.	-	-	-	-	.
Nc1cc(N)cc(-c2nc3ccccc3[nH]2)c1	22.4µM	-	?	-	44.7µM	-
Cc1ccc(NC(=S)NNC(=O)c2c(Cl)c(C)nn2C)cc1	1.4µM	-	-	-	-	-
Cc1ccc2oc(=O)c3cc(C(=O)NCCCN4CCc5ccccc5C4)sc3c2c1	32µM	-	-	-	?	-
O=C(NC1CCCC1)c1ccc2nc(-c3ccco3)c(-c3ccco3)nc2c1	5µM	79µM	28µM	6.3µM	?	-
Cc1cccc(Nc2nnc(SCC(=O)Nc3cccc(S(=O)(=O)N4CCCCC4)c3)s2)c1	3.55µM	-	?	-	-	-
CCOc1ccccc1-c1cc(C(=O)Nc2ccc(C(=O)O)cc2)c2ccccc2n1	?	-	?	-	?	.
CCCc1c(OCC(O)COc2ccc3c(=O)cc(C(=O)O)oc3c2CCC)ccc(C(C)=O)c1O (stereo not given)	-	.	.	-	.	.
COc1cccc(C2/C(=C(/O)c3ccc4c(c3)CC(C)O4)C(=O)C(=O)N2CC2CCCO2)c1 (stereo not given)	-[0.501 µM]	-	-	-	-	.
Cc1ccc(CN2CCCN(C)CC2)c(C)c1	3.55µM	?	3.16µM	-	56.2µM	-
O=C(Nc1cccc(F)c1)c1ccc(Br)o1	28µM	-	-	-	-	-
SMILES	G9a inh	HP1b chromo inh	JMJD2A Tudor	Sfp inh	BAZ2B block	L3MBTL1 block
CC(C)(C)c1ccc(OCCCn2ccnc2)cc1	22.4µM	?	25.1µM	-	50.1µM	-
CCN1CCN(S(=O)(=O)c2ccc(Cl)c(C(=O)NCCc3ccccc3)c2)CC1	-	-	-	.	-	-
COc1cc(/C=C2/C(=O)c3cccc([N+](=O)[O-])c3C2=O)c(Br)cc1O	10µM	25µM	18µM	20µM	20µM	-
COc1cccc(Cn2c(=O)c(-c3ccc(Cl)cc3)nc3cnc(N4CCNCC4)nc32)c1	-[0.501 µM]	.	.	40µM	.	.
CC1CCc2nc3ccc(S(=O)(=O)N4CCC(C(=O)O)CC4)cc3c(C(=O)O)c2C1 (stereo not given)	32µM	-	?	-	?	-
COc1ccccc1N1C(=O)CC(Sc2n[nH]c(-c3cccc(C)c3)n2)C1=O (stereo not given)	1µM	?	2.82µM	5.62µM	-	-
COc1ccc(S(=O)NC2CCCCC2)c(OC)c1C (stereo not given)	31.6µM	-	?	50.1µM	-	-
CCCN1CCCc2cc(CN(CCCN3CCOCC3)C(=O)Nc3ccc(OCC)cc3)ccc21	12.6µM	?	28.2µM	?	39.8µM	.
CCOC(=O)c1c(NC(=O)C2CCCO2)sc(C(=O)OC(C)(C)C)c1C (stereo not given)	3.55µM	?	?	44.7µM	-	.
O=C(OCC(=O)N1CCCc2ccccc21)c1ccccc1[N+](=O)[O-]	?	-	-	.	-	-
C#CCOc1ccc(/C=C2/C(=O)ON=C2C)cc1Br	35.5µM	-	-	56.2µM	-	.
O=C(NCC(c1cccnc1)N1CCc2ccccc21)c1cccc(Br)c1 (stereo not given)	-	-	-	.	?	.
O=C(Nc1ccc(N2CCOCC2)c(Cl)c1)c1ncn[nH]1	-	-	56µM	-	18µM	?
Cc1cc(NS(=O)(=O)c2ccc(NC(=O)Cc3ccccc3)cc2)nc(C)n1	-	-	-	-	-	.
COc1ccc(NC(=O)Cn2ccn(-c3ccccc3)c(=O)c2=O)cc1	?	-	-	.	-	.
Cn1nnnc1Sc1ncnc2scc(-c3ccccc3F)c12	.	.	-	.	.	.
Cc1cccc(N=Cc2[nH]c3ccc(Br)c(Cl)c3c2O)c1	10µM	?	?	-	-	-
CCOC(=O)c1ccc(NC(=O)C(=O)NCc2ccc(/C=C(/C#N)C(=O)NCCOC)o2)cc1	-	-	-	-	-	.
COc1cccc2c(=O)c3cccc(N)c3[nH]c12	25µM	-	-	22µM	?	-
COc1ccc(C(=O)/C=C/c2cccs2)c(OC(=O)N2CCOCC2)c1	-	-	-	-	-	-
CCOc1ccccc1N1CSC2=C(C#N)C(c3c(OC)ccc4ccccc34)CC(=O)N2C1 (stereo not given)	0.56µM	?	35µM	3.2µM	50µM	-
CCOc1ccc(C(=O)c2oc3ccccc3c2NC(=O)c2cc(=O)c3ccc(C)cc3o2)cc1	-	-	-	.	-	.
Cc1ccnc(NC(=O)c2cccc([N+](=O)[O-])c2C)c1	-	-	-	-	-	-
CCN(CC(=O)Nc1c(F)cccc1F)C(=O)c1ccc(NC(=O)CC2SC(N3CCCC3)=NC2=O)cc1 (stereo not given)	-[0.501 µM]	-	-	.	-	-
Oc1c(C(c2ccccc2)N2CCC(O)CC2)sc2nc(-c3ccco3)nn12 (stereo not given)	-	-	-	.	-	.
COc1ccc2oc(=O)c(C(=O)Nc3ccccc3-c3ccccc3)cc2c1	-[12.7 µM]	-	-	-	-	.
CSc1ncc(CN2CCCC(C(=O)Nc3ccc(-c4ccco4)cc3)C2)cn1 (stereo not given)	10µM	-	?	14µM	?	.
COc1cc(/C=N/NC(=S)Nc2cccc(S(=O)(=O)N(C)C)c2)cc(OC)c1O	-	-	-	-	-	-
